B1: unnamed (peptide)
chain: ISPPASPPPEFDFSK

Target: AgAbp1
Assay: SPOT peptide array binding signal intensity (averaged, normalized) (arbitrary units (background-subtracted, floor 0; scale differs between SH3 domains)); higher = stronger binding of the SH3 domain to the peptide
In short: (§1)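 Binding signal refers to normalized, background-subtracted spot intensity averaged over replicates, expressed in arbitrary units that differ between domains. GST-fused SH3 domains from four yeast species were incubated at 10 μg/ml overnight at 4°C on cellulose membranes of synthetic 15-mer peptides with cysteines replaced by serines. Bound protein was detected with anti-GST antibody, an HRP anti-mouse secondary and luminol, and quantified with Genespotter.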

Binder	SPOT peptide array binding signal intensity
B1	≤ 0

Target: AgBbc1
Assay: as above
In short: as §1

Binder	SPOT peptide array binding signal intensity
B1	≤ 0

Target: AgBem1-D1
Assay: as above
In short: as §1

Binder	SPOT peptide array binding signal intensity
B1	≤ 0

Target: AgBzz1-D1
Assay: as above
In short: as §1

Binder	SPOT peptide array binding signal intensity
B1	≤ 0

Target: AgBzz1-D2
Assay: as above
In short: as §1

Binder	SPOT peptide array binding signal intensity
B1	22.5

Target: AgCyk3
Assay: as above
In short: as §1

Binder	SPOT peptide array binding signal intensity
B1	≤ 0

Target: AgFus1
Assay: as above
In short: as §1

Binder	SPOT peptide array binding signal intensity
B1	4

Target: AgHof1
Assay: as above
In short: as §1

Binder	SPOT peptide array binding signal intensity
B1	≤ 0

Target: AgHse1
Assay: as above
In short: as §1

Binder	SPOT peptide array binding signal intensity
B1	27.5

Target: AgLsb1
Assay: as above
In short: as §1

Binder	SPOT peptide array binding signal intensity
B1	≤ 0

Target: AgLsb4
Assay: as above
In short: as §1

Binder	SPOT peptide array binding signal intensity
B1	≤ 0

Target: AgMyo5
Assay: as above
In short: as §1

Binder	SPOT peptide array binding signal intensity
B1	781

Target: AgNbp2
Assay: as above
In short: as §1

Binder	SPOT peptide array binding signal intensity
B1	≤ 0

Target: AgRvs167
Assay: as above
In short: as §1

Binder	SPOT peptide array binding signal intensity
B1	0.333

Target: AgSho1
Assay: as above
In short: as §1

Binder	SPOT peptide array binding signal intensity
B1	≤ 0

Target: AgSla1-D1-D2
Assay: as above
In short: as §1

Binder	SPOT peptide array binding signal intensity
B1	5

Target: AgSla1-D3
Assay: as above
In short: as §1

Binder	SPOT peptide array binding signal intensity
B1	≤ 0

Target: CaAbp1-D1
Assay: as above
In short: as §1

Binder	SPOT peptide array binding signal intensity
B1	≤ 0

Target: CaAbp1-D2
Assay: as above
In short: as §1

Binder	SPOT peptide array binding signal intensity
B1	1.5

Target: CaBbc1
Assay: as above
In short: as §1

Binder	SPOT peptide array binding signal intensity
B1	≤ 0

Target: CaBem1-D1
Assay: as above
In short: as §1

Binder	SPOT peptide array binding signal intensity
B1	≤ 0

Target: CaBzz1-D1
Assay: as above
In short: as §1

Binder	SPOT peptide array binding signal intensity
B1	≤ 0

Target: CaBzz1-D2
Assay: as above
In short: as §1

Binder	SPOT peptide array binding signal intensity
B1	14.5

Target: CaCyk3
Assay: as above
In short: as §1

Binder	SPOT peptide array binding signal intensity
B1	≤ 0

Target: CaFus1
Assay: as above
In short: as §1

Binder	SPOT peptide array binding signal intensity
B1	≤ 0

Target: CaHof1
Assay: as above
In short: as §1

Binder	SPOT peptide array binding signal intensity
B1	1

Target: CaHse1
Assay: as above
In short: as §1

Binder	SPOT peptide array binding signal intensity
B1	1

Target: CaLsb1
Assay: as above
In short: as §1

Binder	SPOT peptide array binding signal intensity
B1	≤ 0

Target: CaLsb4
Assay: as above
In short: as §1

Binder	SPOT peptide array binding signal intensity
B1	≤ 0

Target: CaMyo5
Assay: as above
In short: as §1

Binder	SPOT peptide array binding signal intensity
B1	40

Target: CaNbp2
Assay: as above
In short: as §1

Binder	SPOT peptide array binding signal intensity
B1	≤ 0

Target: CaRvs167
Assay: as above
In short: as §1

Binder	SPOT peptide array binding signal intensity
B1	0.833

Target: CaRvs167-3
Assay: as above
In short: as §1

Binder	SPOT peptide array binding signal intensity
B1	≤ 0

Target: CaSho1
Assay: as above
In short: as §1

Binder	SPOT peptide array binding signal intensity
B1	≤ 0

Target: CaSla1-D1-D2
Assay: as above
In short: as §1

Binder	SPOT peptide array binding signal intensity
B1	≤ 0

Target: CaSla1-D3
Assay: as above
In short: as §1

Binder	SPOT peptide array binding signal intensity
B1	1.5

Target: ScAbp1
Assay: as above
In short: as §1

Binder	SPOT peptide array binding signal intensity
B1	≤ 0

Target: ScBbc1
Assay: as above
In short: as §1

Binder	SPOT peptide array binding signal intensity
B1	≤ 0

Target: ScBem1-D1
Assay: as above
In short: as §1

Binder	SPOT peptide array binding signal intensity
B1	≤ 0

Target: ScBzz1-D1
Assay: as above
In short: as §1

Binder	SPOT peptide array binding signal intensity
B1	≤ 0

Target: ScBzz1-D2
Assay: as above
In short: as §1

Binder	SPOT peptide array binding signal intensity
B1	≤ 0

Target: ScCyk3
Assay: as above
In short: as §1

Binder	SPOT peptide array binding signal intensity
B1	≤ 0

Target: ScFus1
Assay: as above
In short: as §1

Binder	SPOT peptide array binding signal intensity
B1	≤ 0

Target: ScHof1
Assay: as above
In short: as §1

Binder	SPOT peptide array binding signal intensity
B1	≤ 0

Target: ScHse1
Assay: as above
In short: as §1

Binder	SPOT peptide array binding signal intensity
B1	≤ 0

Target: ScLsb1
Assay: as above
In short: as §1

Binder	SPOT peptide array binding signal intensity
B1	≤ 0

Target: ScLsb2
Assay: as above
In short: as §1

Binder	SPOT peptide array binding signal intensity
B1	≤ 0

Target: ScLsb3
Assay: as above
In short: as §1

Binder	SPOT peptide array binding signal intensity
B1	≤ 0

Target: ScLsb4
Assay: as above
In short: as §1

Binder	SPOT peptide array binding signal intensity
B1	≤ 0

Target: ScMyo3
Assay: as above
In short: as §1

Binder	SPOT peptide array binding signal intensity
B1	1120

Target: ScMyo5
Assay: as above
In short: as §1

Binder	SPOT peptide array binding signal intensity
B1	428

Target: ScNbp2
Assay: as above
In short: as §1

Binder	SPOT peptide array binding signal intensity
B1	≤ 0

Target: ScPex13
Assay: as above
In short: as §1

Binder	SPOT peptide array binding signal intensity
B1	≤ 0

Target: ScRvs167
Assay: as above
In short: as §1

Binder	SPOT peptide array binding signal intensity
B1	≤ 0

Target: ScSho1
Assay: as above
In short: as §1

Binder	SPOT peptide array binding signal intensity
B1	≤ 0

Target: ScSla1-D1-D2
Assay: as above
In short: as §1

Binder	SPOT peptide array binding signal intensity
B1	≤ 0

Target: ScSla1-D3
Assay: as above
In short: as §1

Binder	SPOT peptide array binding signal intensity
B1	3.5

Target: SpAbp1-D1
Assay: as above
In short: as §1

Binder	SPOT peptide array binding signal intensity
B1	≤ 0

Target: SpBbc1
Assay: as above
In short: as §1

Binder	SPOT peptide array binding signal intensity
B1	2.5

Target: SpBzz1-D1
Assay: as above
In short: as §1

Binder	SPOT peptide array binding signal intensity
B1	≤ 0

— the supplement of paper PMC4466140
